Giardia FBPA inh = blocks Giardia fructose-bisphosphate aldolase activity. Potency, µM (highest dose often 59.6 µM), inactives show at the highest dose activity, negative = inhibition, most hits filed as inhibitors. purified Giardia FBPA. A8B2U2. 0.71% of 290,000 active; note: potency is the fitted concentration of half-maximal effect; % is set by controls: 0 for no effect and ±100 for the full control effect; nearly all actives have a fitted effect of over 55% in size
Target sequence (A8B2U2 whole entry, looked up): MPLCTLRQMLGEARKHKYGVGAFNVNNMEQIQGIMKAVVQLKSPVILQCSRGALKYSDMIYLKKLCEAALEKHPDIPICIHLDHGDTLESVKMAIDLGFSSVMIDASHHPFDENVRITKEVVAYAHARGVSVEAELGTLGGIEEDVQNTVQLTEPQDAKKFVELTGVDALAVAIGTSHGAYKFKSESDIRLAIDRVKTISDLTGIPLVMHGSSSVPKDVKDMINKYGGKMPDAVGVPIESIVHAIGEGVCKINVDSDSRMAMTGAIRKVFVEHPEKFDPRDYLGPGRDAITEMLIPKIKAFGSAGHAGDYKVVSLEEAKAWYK
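40 nM FBPA preincubated 10 min at RT with compound (up to 57.5 uM final), then substrate plus GAPDH/TPI/NAD/arsenate coupling and diaphorase/resazurin added. Fluorescence read after 20 min at RT, 525/598 nm.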
LmPK inh = inhibitors of Leishmania mexicana pyruvate kinase | purified LmPK, Kinase-Glo ATP luminescence, 1 h | Potency, µM (series often up to 57.5 µM), for the others: at the top dose activity change, negative = inhibition, hits mostly inhibitors | 0.37% of 290,000 active; note: potency is the fitted concentration of half-maximal effect; % is set by controls: 0 for no effect and ±100 for the full control effect
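Purified LmPK (0.1 nM) converted ADP (0.1 mM) to ATP with PEP (0.5 mM) in imidazole buffer pH 7.2 with KCl and MgCl2, 1 h at room temperature. ATP was read by Kinase-Glo luminescence; data normalized to uninhibited and no-enzyme controls.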
Shiga inhibitor = Shiga toxin inhibition | Vero cells, Shiga toxin protein synthesis inhibition reporter | inhibition, % at 38.7 µM | 9.2% of 290,000 active; in the data active = inhibition mostly above about 28%, no sharp cut-off; inactive = mostly below about 43%; note: 0% is about no effect
RE007 growth inh = less growth of the S. pombe RE007 Vpr strain; S. pombe RE007 Vpr strain, BacTiter-Glo ATP luminescence, 24 h; Potency, µM (doses to about 92.2 µM), for the others: at the top dose activity change, negative = less growth, most hits filed as inhibitors; 0.21% of 360,000 active; AID 651644; active = well fitted falling curve with a large enough effect; inconclusive = small, poorly fitted or top-dose-only effect; inactive = no such curve, though single readings can be large or run the other way; note: potency is the fitted concentration of half-maximal effect; % is set by controls: 0 for no effect and ±100 for the full control effect; nearly all actives have a fitted effect of over 50% in size
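Fission yeast RE007 carrying one integrated HIV-1 vpr copy, seeded at OD 0.01 in PMG+AL medium with 23 nL pinned compound. Grown 24 h at 30 degrees; viability read by BacTiter-Glo luminescence after 5 min.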
CHX counter = affects cycloheximide protein synthesis inhibition readout, counter-screen; cell reporter, cycloheximide protein synthesis inhibition counterscreen; max response, %; 12% of 300,000 active; AID 2314; in the data active = max response mostly above about 13%, no sharp cut-off; inactive = mostly below about 14%; note: read at 38.3 µM for the half of the compounds with a filed dose; 0% is about no effect
Tb PYK inh = inhibitors of Trypanosoma brucei pyruvate kinase | Potency, µM (doses to about 76.8 µM), for inactives: at the top dose activity, negative = inhibition, actives largely listed as inhibitors | Q57TT1 | AID 624173 | 0.12% of 410,000 active | TbPYK enzyme, Kinase-Glo Plus ATP luminescence, 45 min; note: potency is the fitted concentration of half-maximal effect; % is set by controls: 0 for no effect and ±100 for the full control effect; nearly all actives have a fitted effect of over 50% in size
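Screened from lowest to highest concentration, compounds were pinned into TbPYK/substrate mixtures, and ADP (130 uM final) was added. Plates sat at room temperature for 45 min prior to Kinase-Glo Plus detection by luminescence.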
An asterisk follows results filed as active; ? = inconclusive; / = no result shown; + = active, no number; [ ] = remark or other dose. The full list was thinned out, with hits kept by preference. Unless noted, calls come from the whole dose curve; as a rule, active = well fitted curve in the direction sought with a large enough effect; inconclusive = small, poorly fitted or top-dose-only effect, or another doubt; inactive = no such curve, though single readings can be large; an effect the other way counts as inactive or inconclusive.

SMILES	Giardia FBPA inh	LmPK inh	Shiga inhibitor	RE007 growth inh	CHX counter	Tb PYK inh
CCOc1ccc(/C=C/C(=O)Nc2ccccc2C(F)(F)F)cc1	0.9%	-2.9%	37.7*	8.4%	36.0*	37.8%
O=C(COC(=O)c1ccccc1NC(=O)c1ccco1)NC1CCCCC1	1.6%	5.2%	11.0	6.5%	0.6	-13.2%
CC(=O)Nc1c(C)nn(-c2ccccc2)c1N1CCC(C(=O)Nc2ccc(F)cc2Cl)CC1	/	/	/	/	/	0.1%
CCOc1ccc2nc(SCC#N)c(C#N)cc2c1	-5.1%	0.5%	24.5	-10.0%	21.9*	-4.5%
CCCn1c(NC(=O)c2ccccc2Br)nc2ccccc21	-5.2%	6.1%	71.5	2.2%	17.9*	6.3%
COc1cccc(Nc2ncc3nc(-c4cn(C)c5ccccc45)c(=O)n(CCC#N)c3n2)c1	-4.5%	/	/	/	/	/
Cn1c(/C=N/NC(=O)c2ccccc2Br)nc2ccccc21	-12.8%	2.0%	18.9	-6.6%	14.8*	2.1%
CCc1c(C)c(C#N)c2nc3ccccc3n2c1Nc1cccc(C(F)(F)F)c1	/	/	/	/	/	-6.6%
CNc1nc(-c2ccc(Cl)cc2)cs1	-17.4%	-8.1%	75.9*	-6.8%	27.5*	-0.7%
Cc1cc(C)n(-c2nc3sc4c(c3c3nnc(SC(C)C)n23)CC(C)(C)OC4)n1	/	/	/	4.1%	/	-8.0%
C/C(N)=C(/C#N)C(=O)CSc1nn(-c2ccc(Cl)cc2)c(=S)s1	0.3%	1.7%	72.1*	0.4%	47.3*	-0.6%
Cc1cc(C)cc(C(=O)Nc2nc3ccccc3[nH]2)c1	-4.7%	-1.5%	120.6*	-30.0%	35.3*	3.2%
Cc1ccc(CNC(=O)C2CCC(CNS(=O)(=O)c3ccc4c(c3)CCCC(=O)N4)CC2)cc1 (configuration not stated)	/	/	/	/	/	-7.3%
Cn1ccc(NC(=O)Nc2ccc(Cl)cc2Cl)n1	-2.1%	-2.9%	21.8*	4.9%	51.5*	7.0%
CCNc1nc(-c2ccc(Cl)cc2)cs1	0.9%	-21.4%	81.0*	-16.0%	52.4*	0.1%
COc1ccc(NC(=O)C2=CC(c3ccco3)=NS(=O)(=O)N2C)cc1	0.5%	2.7%	25.5	2.7%	16.7*	-6.1%
CCc1c(C)sc(NC(=O)c2ccco2)c1C#N	-5.5%	-0.8%	69.1*	-17.0%	36.7*	-3.1%
O=C(Nc1ccc(Oc2cccnc2)cc1)c1ccccc1Cl	-18.6%	-1.1%	1.9	-15.9%	27.5*	4.9%
CCCCOC(=O)c1ccc(NC(=O)c2cnccn2)cc1	1.9%	0.7%	10.4	-17.9%	17.9	5.3%
O=C(Nc1ccc2oc(-c3ccccc3Cl)nc2c1)c1ncn[nH]1	3.5%	-2.8%	112.6*	-7.3%	42.8*	-9.5%
CC1(C(=O)Nc2cnc3ccccc3c2)CCN1CCc1ccccc1 (configuration not stated)	/	/	/	8.4%[18.4 µM]	/	1.9%
CCCCC(CC)COC(=O)/C=C/c1ccc(OC)cc1 (configuration not stated)	/	/	/	/	/	8.0%
c1ccc(-c2nnc(-c3ccccc3)nn2)cc1	-0.5%	?	91.1*	0.4%	50.6*	?
Cn1c(=O)cc(SCC(=O)N2CCN(c3ccccc3F)CC2)c2cc(Cl)ccc21	/	/	/	/	/	1.4%
C/C(=N\NC(=O)c1nc2ccccn2c1C)c1ccco1	-6.3%	-2.0%	61.9*	5.6%	27.2*	0.8%
SMILES	Giardia FBPA inh	LmPK inh	Shiga inhibitor	RE007 growth inh	CHX counter	Tb PYK inh
CC(C)NC(=O)CN1C(=O)CCn2nc(-c3cn(C)c4ccccc34)cc21	/	/	/	/	/	0.3%
Cc1nc(SCC(=O)O)c2oc3ccccc3c2n1	22.7%	0.2%	-13.2	-1.2%	-1.2	9.3%
COc1cc(CC(=O)O)ccc1OCc1ccccc1	5.3%	8.5%	7.3	-19.4%	2.3	-7.4%
Fc1ccc(C(c2nnc(-c3ccccc3)o2)N2CCN(c3ccccc3)CC2)c(Cl)c1 (configuration not stated)	/	/	/	/	/	1.7%
Cc1cn2c(=O)cc(COC(=O)c3cccc(NC(=O)c4ccccc4C)c3)nc2s1	/	/	/	/	/	1.7%
Cc1ccc(CSc2nc3ccc(NC(=O)COc4ccc(F)cc4)cc3s2)cc1	/	/	/	/	/	-4.2%
Cc1c(C(=O)NCc2ccc(F)cc2)sc2nc(-c3ccccc3)cn12	/	/	/	/	/	-11.6%
Cc1ccc(S(=O)(=O)c2cc3cc(C(=O)Nc4ccc(C)cc4C)ccc3oc2=O)cc1	/	/	/	/	/	0.4%
CCCNC(=O)Cn1nc(-c2ccc(OC)cc2)c2cnc3ccc(F)cc3c21	/	/	/	/	/	-2.4%
CCCn1c(C)cc(C(=O)COC(=O)c2ccc[nH]c2=O)c1C	5.2%	-5.2%	44.9*	-16.7%	28.7*	-4.5%
CC(C)CC(=O)Nc1cccc(-c2cn3ccsc3n2)c1	1.3%	-9.7%	36.4*	-0.9%	31.6*	-1.4%
CCN(CC)S(=O)(=O)c1cc(C(=O)Nc2ccc(Cl)cn2)ccc1C	-6.7%	-0.1%	79.5*	-20.2%	33.0*	5.9%
COc1cccc(-c2csc(N3CCN(Cc4ccccc4)CC3)n2)c1	-8.2%	-5.3%	32.4	-9.1%	17.6*	-22.2%
COc1cccc2c3c(c(=O)[nH]c12)CCC(C)(C)O3	4.0%	-1.2%	36.3	15.2%	13.2*	-8.0%
O=C(CCC1N=C2c3ccccc3N=C(SCc3ccc(Cl)cc3)N2C1=O)NCc1ccco1 (configuration not stated)	1.7%	2.6%	43.5	11.9%	18.3	2.5%
COC(=O)c1ccccc1NC(=O)Nc1ccc2c(c1)OCO2	-0.4%	3.4%	61.3	1.5%	16.4*	-0.2%
Cc1c(C(=O)N/N=C/c2cccnc2)sc(N)c1C#N	3.7%	-4.4%	26.4	17.8%	11.5*	-7.0%
COc1ccc(-c2ccc(SCC(=O)N3CCOCC3)nn2)cc1	-3.4%	-8.6%	42.0	1.9%	21.4	10.2%
O=C(N/N=C/c1cccnc1)c1cccc(Cl)c1	-2.3%	-6.0%	33.0*	-5.0%	27.6*	5.3%
O=[N+]([O-])c1ccc(S(=O)Cc2ccccc2)c([N+](=O)[O-])c1 (configuration not stated)	/	/	/	5.62µM*	/	3.1%
Cn1c(=O)c(=O)n(C)c2cc(N3CCCC3)c(NC(=O)c3ccccc3Cl)cc21	/	/	/	/	/	0.3%
N#Cc1nc(-c2ccccc2)oc1NCc1ccco1	-1.3%	-0.5%	+	0.0%	23.5*	-0.5%

Assay outcomes from PubChem BioAssay.
